Source: PubChem BioAssay (Tox21)
Records with an inconclusive call do not appear. A call without a number means that no potency is given here. More than one record can exist for a structure, and the calls need not agree. Activity calls are given as the source filed them. Unless noted, calls come from the whole dose curve.

Key:
[1] = Nuclear factor erythroid 2-related factor 2/antioxidant responsive element (Nrf2/ARE) small molecule agonists: qHTS cell viability counter screen in human keratinocytes (AID 1919968; active = well fitted curve in the direction sought with a large enough effect in the repeat runs; an effect the other way counts as inactive or inconclusive; note: nearly all actives have a fitted effect of over 55% in size)
Method in brief: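 KeratinoSens HaCaT cells, 1,500/well, preincubated 5 h, then exposed to compounds in DMSO for 23 h at 37 C/5% CO2. Viability read as CellTiter-Fluor fluorescence after 1 h, in the same wells as the ARE-luciferase read.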

[2] = Nuclear factor erythroid 2-related factor 2/antioxidant responsive element (Nrf2/ARE) small molecule agonists: luciferase reporter gene qHTS assay in human keratinocytes (AID 1919969); note: nearly all actives have a fitted effect of over 35% in size; note: potency is the fitted concentration of half-maximal effect
[3] = biological target: KiSS-1 receptor (Homo sapiens) (UniProt Q969F8); assay: Human kisspeptin (KISS1R) small molecule agonists, calcium flux assay in KISS1R-HEK293 cells (AID 1920064; active = well fitted curve in the direction sought with a large enough effect in the repeat runs; an effect the other way counts as inactive or inconclusive)
Method in brief: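 HEK293 cells stably expressing human KISS1R were loaded with calcium dye for 1 h at 37 C, then given compound; fluorescence (Ex/Em 480/540) was read kinetically for 3 min. Fifteen concentrations, triplicate.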

[4] = G protein-coupled receptor (GPCR) small molecule agonists, calcium flux assay: HEK293 wild type cell line counter screen (AID 1920065)
Method in brief: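 Wild-type HEK293 cells plated 18 h, loaded with calcium dye 1 h at 37 C, then compounds added in agonist mode (ATP as positive control). Kinetic fluorescence Ex/Em 480/540 recorded 3 min at 1 sec intervals; 15 concentrations, triplicate.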

[5] = p53 small molecule agonists, cell-based qHTS assay with human liver microsomes (AID 1963577);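 note: p53 response element beta-lactamase reporter cells with liver microsomes plus NADPH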
Method in brief: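 With metabolic activation: human liver microsomes (0.5 mg/mL final) plus NADPH (0.5 mg/mL final) added alongside compounds to p53RE-bla cells; 16 h 37 C exposure; beta-lactamase read by LiveBLAzer fluorescence.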

[6] = p53 small molecule agonists, cell-based qHTS assay with rat liver microsomes (AID 1963578)
Method in brief: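 Metabolic activation by rat liver microsomes and NADPH, each 0.5 mg/mL final, added right after compounds to p53RE-bla reporter cells (4,000/well, plated 5 h earlier). 16 h at 37 C, then LiveBLAzer substrate for 2 h at room temperature in the dark; fluorescence read-out.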

[7] = p53 small molecule agonists, cell-based qHTS assay with human liver microsomes: qHTS cell viability counter screen (AID 1963579); note: nearly all actives have a fitted effect of over 45% in size
Method in brief: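 Metabolic activation used human liver microsomes and NADPH, both 0.5 mg/mL final, over 16 hours at 37 C on p53RE-bla cells (4,000/well). Cytotoxicity measured by CellTiter-Glo luminescence, 30 min at room temperature.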

[8] = p53 small molecule agonists, cell-based qHTS assay with rat liver microsomes: qHTS cell viability counter screen (AID 1963580); note: nearly all actives have a fitted effect of over 45% in size
Method in brief: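 HCT-116 p53RE-bla, 4,000 cells/well, 5 h pre-incubation; cpd + rat liver microsomes 0.5 mg/mL + NADPH 0.5 mg/mL (final); 16 h, 37 C; CellTiter-Glo, 30 min RT; luminescence.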

[9] = biological target: 5-hydroxytryptamine receptor 2A (Homo sapiens) (UniProt P28223); assay: 5-hydroxytryptamine receptor 2A (HTR2A) small molecule antagonists, cell-based qHTS assay (AID 1963586); note: nearly all actives have a fitted effect of over 45% in size; note: potency is the fitted concentration of half-maximal effect
Method in brief: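 Antagonist-mode intracellular calcium assay: DOI (4 nM) added after 5 min compound pre-incubation at room temperature to dye-loaded HTR2A-CHO cells. Fluorescence followed for 3 min, sampled every second.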

[10] = biological target: 5-hydroxytryptamine receptor 2A (Homo sapiens) (UniProt P28223); assay: 5-hydroxytryptamine receptor 2A (HTR2A) small molecule agonists, cell-based qHTS assay (AID 1963587); note: nearly all actives have a fitted effect of over 30% in size
Method in brief: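 Kinetic calcium-flux fluorescence (2 min, 1 sec intervals) after compound addition in agonist mode. HTR2A-CHO cells were cultured 18 h, then dye-loaded 1 h at 37 C.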

[11] = biological target: Muscarinic acetylcholine receptor M1 (Homo sapiens) (UniProt P11229); assay: Cholinergic receptor muscarinic 1 (CHRM1) small molecule antagonists, cell-based qHTS assay (AID 1963588); note: nearly all actives have a fitted effect of over 40% in size
Method in brief: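 CHRM1-CHO calcium-flux assay, antagonist mode. Cells were seeded 18 h, dye-loaded 1 h at 37 C and given compound for 5 min at RT, then acetylcholine was added at 50nM. FDSS fluorescence was read 3 min; 15 concentrations, three runs.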

[12] = biological target: Muscarinic acetylcholine receptor M1 (Homo sapiens) (UniProt P11229); assay: Cholinergic receptor muscarinic 1 (CHRM1) small molecule agonists, cell-based qHTS assay (AID 1963589); note: nearly all actives have a fitted effect of over 35% in size
Method in brief: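 CHO cells stably expressing human CHRM1 were loaded with calcium dye for 1 h at 37 C, then compound was added in agonist mode. Intracellular calcium fluorescence was followed kinetically at 1 s intervals. Fifteen concentrations were tested in three independent runs.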

[13] = cAMP Responsive Elements (CRE) small molecule agonists, cell-based qHTS assay (AID 1963590)
Method in brief: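 CRE-bla HEK 293T cells, 2,000/well in DMEM with 10% dialyzed FBS and 25 mM HEPES, pre-incubated 18 h at 37 C, then exposed to compound 3 h at 37 C. Beta-lactamase reporter read with LiveBLAzer B/G FRET substrate after 2 h at room temperature.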

[14] = cAMP Responsive Elements (CRE) small molecule antagonists, cell-based qHTS assay (AID 1963591; active = well fitted inhibition curve with a large enough effect in the signal ratio in the repeat runs, not every such curve was filed as active; the % refers to the signal ratio)
Method in brief: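 CRE-bla HEK293T cells plated 18 h, then given compound plus NKH477 at 0.25 uM final for 3 h at 37C. Beta-lactamase reporter read with LiveBLAzer B/G FRET substrate after 2 h at room temperature.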

[15] = biological target: Beta-2 adrenergic receptor (Homo sapiens) (UniProt P07550); assay: Adrenergic beta2 receptor (ADRB2) small molecule antagonists, cell-based qHTS assay (AID 1963592); note: series mostly up to about 92 µM; nearly all actives have a fitted effect of over 50% in size
Method in brief: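 Cells (CHO, stable ADRB2 overexpression) incubated 18-20hr at 37C; compounds added from DMSO; agonist mix (1nM isoproterenol, 100uM IBMX, 25uM Ro-20-1724) added; 0.5hr RT; d2-cAMP and anti-cAMP-cryptate added; 1hr RT; 665/615 nm read.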

[16] = biological target: Beta-2 adrenergic receptor (Homo sapiens) (UniProt P07550); assay: Adrenergic beta2 receptor (ADRB2) small molecule agonists, cell-based qHTS assay (AID 1963593);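 note: CHO cells stably overexpressing human ADRB2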
Method in brief: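 CHO cells stably over-expressing ADRB2 were plated overnight at 37C, then dosed with compounds plus a stimulation mix containing 100uM IBMX and 25uM Ro-20-1724 for 0.5hr at room temperature. cAMP was measured by HTRF competition, 1hr.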

[17] = biological target: D(2) dopamine receptor (Homo sapiens) (UniProt P14416); assay: Dopamine D2 receptor (DRD2) small molecule agonists, cell-based qHTS assay (AID 1963594); note: nearly all actives have a fitted effect of over 35% in size
Method in brief: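 cAMP accumulation in DRD2-HEK293 cells measured by HTRF after 1 h detection; compounds added 10 min before NKH477 (200nM […]) forskolin-analogue stimulation, 30 min at room temperature, with Ro20-1724 present at 0.1 mM final.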

[18] = biological target: D(2) dopamine receptor (Homo sapiens) (UniProt P14416); assay: Dopamine D2 receptor (DRD2) small molecule antagonists, cell-based qHTS assay (AID 1963595; active = well fitted inhibition curve with a large enough effect in the signal ratio in the repeat runs, with a control signal flat; the % refers to the signal ratio)
Method in brief: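 Antagonist mode in DRD2-HEK293 cells: after compound addition with 0.1 mM Ro20-1724, cells received quinpirole (12 nM) and NKH477 (200 nM) for 30 min at room temperature; HTRF cAMP read after 1 h detection.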

[19] = p53 small molecule agonists, cell-based qHTS assay: qHTS cell viability counter screen (AID 1963581); note: nearly all actives have a fitted effect of over 45% in size
Method in brief: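 p53RE-bla HCT-116 cells, compounds added 5 h after plating and incubated 16 h at 37 C. Cytotoxicity measured in the same wells as intracellular ATP by CellTiter-Glo luminescence after 30 min at room temperature.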

[20] = p53 small molecule agonists, cell-based qHTS assay (AID 1963582; active = well fitted activation curve with a large enough effect in the signal ratio in the repeat runs, not every such curve was filed as active; the % refers to the signal ratio)
Method in brief: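 p53RE-bla reporter cells, compounds added in DMSO after 5 h plating, incubated 16 h at 37 C. Beta-lactamase read via 2 h room-temperature LiveBLAzer B/G FRET substrate, fluorescence intensity.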

Chain of Muscarinic acetylcholine receptor M1 (Homo sapiens) (P11229 whole entry, looked up): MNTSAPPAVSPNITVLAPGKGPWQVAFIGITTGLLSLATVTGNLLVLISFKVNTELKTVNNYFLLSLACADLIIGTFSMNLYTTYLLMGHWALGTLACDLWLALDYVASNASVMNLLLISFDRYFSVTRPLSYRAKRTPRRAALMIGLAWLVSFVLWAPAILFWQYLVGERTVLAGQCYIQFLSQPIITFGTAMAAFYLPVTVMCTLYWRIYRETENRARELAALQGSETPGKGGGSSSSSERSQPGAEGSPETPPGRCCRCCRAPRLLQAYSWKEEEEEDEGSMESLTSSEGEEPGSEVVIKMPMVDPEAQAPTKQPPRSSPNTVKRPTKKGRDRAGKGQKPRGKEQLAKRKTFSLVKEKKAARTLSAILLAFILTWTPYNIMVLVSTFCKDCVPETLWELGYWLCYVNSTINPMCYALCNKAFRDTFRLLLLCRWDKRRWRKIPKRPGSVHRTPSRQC
Chain of Beta-2 adrenergic receptor (Homo sapiens) (P07550 whole entry, looked up): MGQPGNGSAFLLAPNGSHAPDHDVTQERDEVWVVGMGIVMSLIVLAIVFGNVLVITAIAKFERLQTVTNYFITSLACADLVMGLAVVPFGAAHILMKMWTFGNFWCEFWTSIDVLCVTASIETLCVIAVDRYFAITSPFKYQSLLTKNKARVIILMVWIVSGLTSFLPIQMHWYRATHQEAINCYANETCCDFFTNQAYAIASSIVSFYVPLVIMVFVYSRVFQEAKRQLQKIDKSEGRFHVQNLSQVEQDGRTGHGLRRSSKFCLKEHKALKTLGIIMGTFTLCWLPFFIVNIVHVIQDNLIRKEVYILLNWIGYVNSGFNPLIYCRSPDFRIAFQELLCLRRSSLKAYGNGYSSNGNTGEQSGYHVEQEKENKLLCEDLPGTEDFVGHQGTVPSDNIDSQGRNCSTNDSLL
Chain of 5-hydroxytryptamine receptor 2A (Homo sapiens) (P28223 whole entry, looked up): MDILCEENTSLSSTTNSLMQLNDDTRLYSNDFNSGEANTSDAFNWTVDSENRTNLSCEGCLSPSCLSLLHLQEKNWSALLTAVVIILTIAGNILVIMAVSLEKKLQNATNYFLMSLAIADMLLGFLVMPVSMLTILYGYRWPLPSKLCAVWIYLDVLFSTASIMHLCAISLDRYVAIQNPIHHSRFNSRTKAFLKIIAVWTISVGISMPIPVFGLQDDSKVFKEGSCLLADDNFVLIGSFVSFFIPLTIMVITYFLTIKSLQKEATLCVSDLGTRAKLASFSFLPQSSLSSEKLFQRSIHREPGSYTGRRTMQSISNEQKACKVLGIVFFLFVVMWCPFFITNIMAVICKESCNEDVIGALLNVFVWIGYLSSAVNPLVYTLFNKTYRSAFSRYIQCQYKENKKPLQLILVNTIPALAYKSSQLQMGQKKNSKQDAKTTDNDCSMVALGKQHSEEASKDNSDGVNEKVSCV
Chain of D(2) dopamine receptor (Homo sapiens) (P14416 whole entry, looked up): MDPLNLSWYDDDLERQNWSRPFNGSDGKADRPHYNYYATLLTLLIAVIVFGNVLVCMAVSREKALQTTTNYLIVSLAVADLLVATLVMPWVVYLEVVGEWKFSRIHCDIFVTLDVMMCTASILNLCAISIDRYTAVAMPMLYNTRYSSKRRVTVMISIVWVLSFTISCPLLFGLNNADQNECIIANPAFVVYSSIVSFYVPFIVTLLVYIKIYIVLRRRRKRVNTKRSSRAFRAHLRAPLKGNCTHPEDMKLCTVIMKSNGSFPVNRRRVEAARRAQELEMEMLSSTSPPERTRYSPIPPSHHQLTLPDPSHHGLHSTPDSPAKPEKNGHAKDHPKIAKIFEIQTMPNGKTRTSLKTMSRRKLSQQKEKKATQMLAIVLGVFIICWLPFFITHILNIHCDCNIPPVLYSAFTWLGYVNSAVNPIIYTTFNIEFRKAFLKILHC
Chain of KiSS-1 receptor (Homo sapiens) (Q969F8 whole entry, looked up): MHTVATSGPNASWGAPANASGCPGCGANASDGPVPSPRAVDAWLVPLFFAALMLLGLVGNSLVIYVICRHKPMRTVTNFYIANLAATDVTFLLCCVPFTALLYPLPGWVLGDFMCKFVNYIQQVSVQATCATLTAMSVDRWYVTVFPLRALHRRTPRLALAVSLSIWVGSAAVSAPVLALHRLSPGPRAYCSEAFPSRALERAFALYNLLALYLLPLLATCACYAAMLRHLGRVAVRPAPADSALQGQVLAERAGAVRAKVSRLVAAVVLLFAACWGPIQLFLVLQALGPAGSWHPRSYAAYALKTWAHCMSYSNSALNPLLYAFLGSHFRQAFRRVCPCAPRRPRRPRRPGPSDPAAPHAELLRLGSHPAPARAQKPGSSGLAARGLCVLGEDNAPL

Compound | Potency [1] | Potency [2] | Potency [3] | Potency [4] | Potency [5] | Potency [6] | Potency [7] | Potency [8] | Potency [9] | Potency [10] | Potency [11] | Potency [12] | Potency [13] | Potency [14] | Potency [15] | Potency [16] | Potency [17] | Potency [18] | Potency [19] | Potency [20]
CC[C@]12CCCN3CCc4c(n(c5ccccc45)[C@@](O)(C(=O)OC)C1)[C@@H]32 | inactive | inactive | inactive | inactive | inactive | inactive | inactive | inactive | inactive | inactive | inactive | inactive | inactive | inactive | inactive | inactive | inactive | inactive | – | –
CCCCSCCCC | inactive | inactive | inactive | inactive | inactive | inactive | inactive | inactive | inactive | inactive | – | inactive | inactive | – | inactive | – | inactive | inactive | inactive | inactive
[O-][n+]1ccc(Cl)cc1 | inactive | inactive | inactive | inactive | inactive | inactive | inactive | inactive | – | inactive | inactive | inactive | inactive | inactive | – | inactive | inactive | inactive | – | inactive
NC(=S)N/N=C/c1cccnc1 | inactive | inactive | inactive | inactive | inactive | inactive | inactive | inactive | inactive | inactive | inactive | inactive | inactive | inactive | inactive | inactive | – | inactive | inactive | inactive
Cc1ccc(N)cc1[N+](=O)[O-] | inactive | inactive | inactive | inactive | inactive | inactive | inactive | inactive | inactive | inactive | inactive | inactive | inactive | inactive | inactive | – | inactive | inactive | inactive | inactive
CCC(=O)OC(C)(C)C1CC=C(C)CC1 (stereo not given) | inactive | inactive | inactive | inactive | inactive | inactive | inactive | inactive | inactive | – | inactive | inactive | inactive | inactive | inactive | inactive | inactive | inactive | inactive | inactive
Cn1cnc([N+](=O)[O-])c1Sc1ncnc2nc[nH]c12 | inactive | 27.1 µM (active) and inactive | inactive | inactive | inactive | inactive | inactive | inactive | – | – | – | – | inactive | inactive | inactive | – | inactive | inactive | inactive | –
CCn1c2ccccc2c2ccccc21 | inactive | inactive | inactive | inactive | inactive | inactive | inactive | inactive | inactive | inactive | inactive | inactive | inactive | inactive | – | – | inactive | inactive | inactive | inactive
CC(C)(C)c1nnc(NS(=O)(=O)c2ccc(N)cc2)s1 | inactive | inactive | inactive | inactive | inactive | inactive | inactive | inactive | 7.29 µM (active) | inactive | inactive | inactive | inactive | inactive | inactive | inactive | inactive | inactive | inactive | inactive
C=CC(=O)CCCCC | inactive | inactive | inactive | inactive | inactive | inactive | inactive | inactive | inactive | inactive | inactive | inactive | inactive | inactive | inactive | inactive | inactive | inactive | inactive | inactive
CC(CO)c1ccccc1 (stereo not given) | inactive | inactive | inactive | inactive | inactive | inactive | inactive | inactive | inactive | inactive | inactive | inactive | inactive | – | inactive | inactive | – | – | inactive | inactive
CC(C)c1cccc(C(C)C)c1N | inactive | inactive | inactive | inactive | inactive | inactive | inactive | inactive | inactive | inactive | inactive | inactive | inactive | inactive | inactive | inactive | inactive | – | inactive | inactive
CCNc1nc(N)nc(Cl)n1 | inactive | inactive | inactive | inactive | inactive | inactive | inactive | inactive | inactive | inactive | inactive | inactive | inactive | inactive | inactive | – | inactive | inactive | inactive | inactive
CC/C=C\CCO | inactive | inactive | inactive | inactive | inactive | inactive | inactive | inactive | inactive | inactive | inactive | inactive | inactive | inactive | inactive | inactive | inactive | – | inactive | inactive
